Experimental data published in PubChem BioAssay (EPA / NIEHS).
Values joined by “and” are separate entries in the source; they are usually repeats but may differ in a detail not shown here. Identical values can stand only once. Some compounds were tested as several samples or in several runs, with calls that do not always agree. Active and inactive are the calls of the source. Rule for the calls: active = hit-call score of the fitted dose curve at least 0.9, where 1 is the maximum; inactive = score below 0.9.

Columns and labels:
[1] = read-out: Interleukin-8 (IL8), CXCL8 (gene 3576); assay: BSK_BF4T_IL8: BioMAP Diversity Plus: BF4T Assay for Interleukin-8 (IL8) Biomarker Activity (AID 2284263); conditions: primary human bronchial epithelial cells with fibroblasts
Outline: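 Human bronchial epithelial cells with dermal fibroblasts co-culture; IL-8 measured by ELISA 24 hours after dosing, fitted vs DMSO. Cytotoxicity tracked in parallel cultures by SRB total-protein staining.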

[2] = read-out: Interleukin-1 alpha (IL1a), IL1A (gene 3552); assay: BSK_BF4T_IL1a: BioMAP Diversity Plus: BF4T Assay for Interleukin-1 alpha (IL1a) Biomarker Activity (AID 2284264); conditions: primary human bronchial epithelial cells with fibroblasts
Outline: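 Human bronchial epithelial cells co-cultured with dermal fibroblasts, dosed and read at 24 h. Secreted/surface IL-1α quantified by ELISA; gain-of-signal fitted relative to DMSO baseline. Parallel SRB total-protein staining tracked cytotoxicity.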

Decorin, DCN (gene 1634) = assay: BSK_MyoF_Decorin: BioMAP Diversity Plus: MyoF Assay for Decorin Biomarker Activity (AID 2284265); conditions: primary human lung fibroblasts
Outline: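 Decorin protein was quantified by ELISA 24 h after chemical addition to primary human lung fibroblasts and analysed as increase over DMSO. Cytotoxicity was tracked in parallel cultures by SRB total-protein staining read at 560 nm.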

KRT18 (gene 3875) [3] = assay: BSK_BF4T_Keratin818: BioMAP Diversity Plus: BF4T Assay for Keratin 818 Biomarker Activity (AID 2284266); conditions: primary human bronchial epithelial cells with fibroblasts
Outline: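 Co-culture of human bronchial epithelial cells and dermal fibroblasts, chemical exposure 24 h. Keratin 8/18 measured by ELISA; positive-direction fit vs DMSO. SRB total protein run in parallel cultures for cytotoxicity.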

[4] = read-out: Matrix Metallopeptidase 1 (MMP1), MMP1 (gene 4312); assay: BSK_MyoF_MMP1: BioMAP Diversity Plus: MyoF Assay for Matrix Metallopeptidase 1 (MMP1) Biomarker Activity (AID 2284268); conditions: primary human lung fibroblasts
Outline: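 Human lung fibroblasts (MyoF system) exposed to chemical for 24 h in 96-well format; MMP1 biomarker quantified by ELISA, with activity fitted in the positive direction relative to DMSO baseline.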

[5] = read-out: Matrix Metallopeptidase 1 (MMP1), MMP1 (gene 4312); assay: BSK_BF4T_MMP1: BioMAP Diversity Plus: BF4T Assay for Matrix Metallopeptidase 1 (MMP1) Biomarker Activity (AID 2284270); conditions: primary human bronchial epithelial cells with fibroblasts
Outline: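 Co-culture of human bronchial epithelial cells and dermal fibroblasts; MMP-1 levels measured by ELISA 24 hours after chemical dosing, relative to DMSO. Cytotoxicity checked in parallel cultures by SRB total-protein staining.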

[6] = read-out: Matrix Metallopeptidase 3 (MMP3), MMP3 (gene 4314); assay: BSK_BF4T_MMP3: BioMAP Diversity Plus: BF4T Assay for Matrix Metallopeptidase 3 (MMP3) Biomarker Activity (AID 2284271); conditions: primary human bronchial epithelial cells with fibroblasts
Outline: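 Co-culture of human bronchial epithelial cells and dermal fibroblasts dosed 24 h; MMP-3 measured by ELISA, positive-direction fit versus DMSO. Cytotoxicity tracked by SRB total-protein staining (560 nm) in parallel cultures.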

[7] = read-out: Tissue plasminogen activator (tPA), PLAT (gene 5327); assay: BSK_BF4T_tPA: BioMAP Diversity Plus: BF4T Assay for Tissue plasminogen activator (tPA) Biomarker Activity (AID 2284272); conditions: primary human bronchial epithelial cells with fibroblasts
Outline: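 tPA level quantified by ELISA at 24 h post-treatment in bronchial epithelial/dermal fibroblast co-cultures, gain of signal scored against DMSO baseline. Parallel cultures stained with 0.1% SRB (560 nm) to flag overt cytotoxicity.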

[8] = read-out: Matrix Metallopeptidase 9 (MMP9), MMP9 (gene 4318); assay: BSK_BF4T_MMP9: BioMAP Diversity Plus: BF4T Assay for Matrix Metallopeptidase 9 (MMP9) Biomarker Activity (AID 2284276); conditions: primary human bronchial epithelial cells with fibroblasts
Outline: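 Co-culture of human bronchial epithelial cells and dermal fibroblasts dosed for 24 h; MMP-9 quantified by ELISA and fitted upward versus DMSO. Cytotoxicity monitored in parallel cultures by SRB total-protein staining at the biomarker time point.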

[9] = read-out: Interleukin-8 (IL8), CXCL8 (gene 3576); assay: BSK_IMphg_IL8: BioMAP Diversity Plus: IMphg Assay for Interleukin-8 (IL8) Biomarker Activity (AID 2284277); conditions: primary human endothelial cells with macrophages
Outline: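 Co-culture of human venular endothelial cells and macrophages exposed to chemicals for 24 h; IL-8 quantified by ELISA and compared against the DMSO baseline, with SRB total-protein staining in parallel cultures for cytotoxicity.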

[10] = read-out: Intercellular Adhesion Molecule 1 (ICAM1), ICAM1 (gene 3383); assay: BSK_BE3C_ICAM1: BioMAP Diversity Plus: BE3C Assay for Intercellular Adhesion Molecule 1 (ICAM1) Biomarker Activity (AID 2284278); conditions: primary human bronchial epithelial cells
Outline: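 Primary human bronchial epithelial cells in BE3C system, 24 h after chemical dosing; cell-surface ICAM-1 measured by ELISA relative to DMSO. Parallel SRB staining (0.1% SRB after 10% TCA fixation, read at 560 nm) assessed cytotoxicity.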

[11] = read-out: Interferon-inducible T-cell alpha chemoattractant (ITAC), CXCL11 (gene 6373); assay: BSK_BE3C_ITAC: BioMAP Diversity Plus: BE3C Assay for Interferon-inducible T-cell alpha chemoattractant (ITAC) Biomarker Activity (AID 2284279); conditions: primary human bronchial epithelial cells
Outline: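 Steps: dose human bronchial epithelial cells with chemical; incubate 24 h; measure I-TAC by ELISA; fit endpoint in positive direction against DMSO control. Cytotoxicity was checked in parallel cultures by SRB staining at harvest.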

[12] = read-out: Interleukin-8 (IL8), CXCL8 (gene 3576); assay: BSK_BE3C_IL8: BioMAP Diversity Plus: BE3C Assay for Interleukin-8 (IL8) Biomarker Activity (AID 2284280); conditions: primary human bronchial epithelial cells
Outline: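 Primary human bronchial epithelial cells (BE3C system) exposed 24 h; IL-8 measured by ELISA and fitted in positive direction versus DMSO. Overt cytotoxicity assessed by SRB total-protein staining in parallel cultures.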

[13] = read-out: Epidermal growth factor receptor (EGFR), EGFR (gene 1956); assay: BSK_BE3C_EGFR: BioMAP Diversity Plus: BE3C Assay for Epidermal growth factor receptor (EGFR) Biomarker Activity (AID 2284281); conditions: primary human bronchial epithelial cells
Outline: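 Human primary bronchial epithelial cells (BE3C system) dosed with chemicals; EGFR measured by ELISA at 24 h, fitted in the positive direction relative to DMSO. Cytotoxicity tracked in parallel cultures by SRB total-protein staining.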

KRT18 (gene 3875) [14] = assay: BSK_BE3C_Keratin818: BioMAP Diversity Plus: BE3C Assay for Keratin 818 Biomarker Activity (AID 2284282); conditions: primary human bronchial epithelial cells
Outline: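 Primary human bronchial epithelial cells treated 24 h; Keratin 8/18 quantified by ELISA, fit relative to DMSO. Cytotoxicity tracked in parallel cultures by sulforhodamine B total-protein staining.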

[15] = BSK_MyoF_SRB: Viability Assessment in the BioMAP Diversity Plus: MyoF Assay (AID 2284267); conditions: primary human lung fibroblasts;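 note: total protein by SRB absorbance in parallel cultures as cytotoxicity measure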
Outline: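 Human lung fibroblasts, 24 h after chemical dosing; total protein measured by 0.1% sulforhodamine B staining after 10% TCA fixation, read at 560 nm, fitted relative to DMSO baseline.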

[16] = read-out: TIMP metallopeptidase inhibitor 1 (TIMP1), TIMP1 (gene 7076); assay: BSK_MyoF_TIMP1: BioMAP Diversity Plus: MyoF Assay for TIMP metallopeptidase inhibitor 1 (TIMP1) Biomarker Activity (AID 2284269); conditions: primary human lung fibroblasts
Outline: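 Primary human lung fibroblasts, MyoF multiplex system; chemical exposure 24 h; TIMP-1 by ELISA; positive fitting direction vs DMSO control.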

[17] = read-out: Plasminogen Activator Inhibitor-1 (PAI1), SERPINE1 (gene 5054); assay: BSK_BF4T_PAI1: BioMAP Diversity Plus: BF4T Assay for Plasminogen Activator Inhibitor-1 (PAI1) Biomarker Activity (AID 2284273); conditions: primary human bronchial epithelial cells with fibroblasts
Outline: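 Co-culture of human bronchial epithelial cells and dermal fibroblasts exposed to compound for 24 h. PAI-1 measured by ELISA; activity fitted in positive direction versus DMSO. Parallel SRB staining assessed overt cytotoxicity.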

[18] = BSK_BF4T_SRB: Viability Assessment in the BioMAP Diversity Plus: BF4T Assay (AID 2284274); conditions: primary human bronchial epithelial cells with fibroblasts
Outline: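 Co-culture of human bronchial epithelial cells and dermal fibroblasts (BioMAP BF4T) exposed 24 h. Total protein by sulforhodamine B staining (0.1% SRB after 10% TCA fixation, 560 nm) in parallel cultures; fitted vs DMSO.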

[19] = read-out: urokinase Plasminogen Activator (uPA), PLAU (gene 5328); assay: BSK_BF4T_uPA: BioMAP Diversity Plus: BF4T Assay for urokinase Plasminogen Activator (uPA) Biomarker Activity (AID 2284275); conditions: primary human bronchial epithelial cells with fibroblasts
Outline: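 Co-culture of human bronchial epithelial cells and dermal fibroblasts; uPA quantified by ELISA 24 hours after dosing, fitted relative to DMSO. Parallel SRB total-protein staining assessed overt cytotoxicity.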

Measured: AC50

C=CC(=O)OCC(F)(F)C(F)(F)C(F)(F)C(F)(F)COC(=O)C=C
inactive: [1] | KRT18 (gene 3875) [3] | [4] | [5] | [8] | [9] | KRT18 (gene 3875) [14]
active: [1] 30 µM | [2] 30 µM and 46.8 µM | Decorin, DCN (gene 1634) 15.7 µM and 17 µM | [6] 55.4 µM and 6.99 µM | [7] 8.21 µM and 9.07 µM | [8] 18.2 µM | [10] 26.3 µM and 25.9 µM | [11] 45.3 µM and 39.4 µM | [12] 7.98 µM and 7.77 µM | [13] 7.87 µM and 14.5 µM | KRT18 (gene 3875) [14] 10.7 µM

Cc1ccc(S(=O)(=O)OCC(F)(F)C(F)(F)C(F)(F)C(F)(F)C(F)(F)C(F)F)cc1
not listed: [18] | [19]
inactive: all other assays above

FC(F)(I)C(F)(F)C(F)(F)C(F)(F)I
active: [1] 45.6 µM and 51 µM and 55.6 µM | [2] 55.2 µM and 45.6 µM and 47.3 µM | Decorin, DCN (gene 1634) 45.8 µM and 45.9 µM and 54.5 µM | KRT18 (gene 3875) [3] 46.6 µM and 47.8 µM and 47.4 µM | [15] 46.5 µM and 53 µM and 53.4 µM | [4] 52 µM and 48.5 µM | [5] 51.2 µM and 48.6 µM and 50.2 µM | [6] 49.7 µM and 50.4 µM and 51.2 µM | [7] 39.8 µM and 46.2 µM and 48.8 µM | [18] 51.3 µM and 50.7 µM and 46.5 µM | [8] 54.1 µM and 47 µM and 46.8 µM | [9] 1.19 µM | [10] 44.1 µM and 41.4 µM and 55.3 µM | [11] 46.2 µM and 51.9 µM and 49.2 µM | [12] 47.4 µM and 46 µM | [13] 45.3 µM and 47.3 µM and 46.8 µM | KRT18 (gene 3875) [14] 47 µM and 47.5 µM and 43.1 µM
inactive: [4] | [9] | [12]

CCO[Si](CCC(F)(F)C(F)(F)C(F)(F)C(F)(F)C(F)(F)C(F)(F)F)(OCC)OCC
not listed: [5] | [15] | [17] | [19]
inactive: all other assays above

FC(F)(F)C(F)(F)C(F)(F)C(F)(F)C(F)(F)C(F)(F)C(F)(F)Br
not listed: [5] | [17] | [18]
inactive: all other assays above
